Tb PFK block = blocks T. brucei phosphofructokinase | 330,000 compounds, 0.17% hits | T. brucei PFK, ADP-Glo luminescence | Potency, µM (highest dose often 57.5 µM), for inactives: top-dose activity, negative = inhibition, actives largely listed as inhibitors | AID 485367;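 further: potency means the concentration at half of the fitted maximal effect; 0% = uninhibited 1x PFK enzyme wells and -100% = no-enzyme wells; nearly all actives have a fitted effect of over 60% in size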
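Compounds were pin-transferred as a titration series up to 57 uM into substrate buffer (0.5 mM F6P, 0.1 mM ATP, pH 8.0), then 1.25 nM PFK was added and reactions ran 45 min before ADP-Glo detection.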
TDP1 block = TDP1 (human) enzyme inhibition; Q9NUW8; recombinant TDP1, AlphaScreen DNA substrate cleavage; Potency, µM (titrated, usually from 130 µM), for the others: at the highest dose activity change, negative = inhibition, most hits filed as inhibitors; 350,000 compounds, 0.28% hits; further: potency means the concentration at half of the fitted maximal effect; nearly all actives have a fitted effect of over 40% in size
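Signal: AlphaScreen proximity between streptavidin donor and anti-FITC acceptor beads on intact substrate. Reaction: Tdp1 1 nM, substrate 15 nM final, 5 min RT after 15 min compound preincubation.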
FEN1 inh = blocks human flap endonuclease 1. Recombinant FEN1 flap cleavage, fluorescence, 15 min. Potency, µM (doses to about 114 µM), for the others: top-dose activity change, negative = inhibition, hits mostly inhibitors. 390,000 compounds, 0.35% hits; further: potency means the concentration at half of the fitted maximal effect; nearly all actives have a fitted effect of over 65% in size
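Compounds are tested as a concentration series against 10 nM FEN1; after a 15 min room-temperature preincubation, 50 nM substrate starts cleavage, with plate reads at 0 and 15 min. Normalized responses are fitted by a Hill equation.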
PI5P4K alpha inh = PI5P4K alpha (human) kinase inhibition | P48426 | PI5P4Kalpha enzyme, ADP-Glo luminescence, 60 min; stronger effect = lower value | max response, % | 330,000 compounds, 1.2% hits | AID 652105; active means max response of -50% or lower; inconclusive means between -30% and -50%; inactive means -30% or higher; further: value at the top dose of about 77 µM
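ADP-Glo luminescence end-point read after a 60 min room-temperature kinase reaction of PI5P4Kalpha plus substrate, initiated with ATP at 5 microM final. Buffer: 0.038 M HEPES pH 7.4, EGTA, 0.1% CHAPS, 5% DMSO.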
WRN helicase inh = blocks human WRN helicase. 360,000 compounds, 0.46% hits. Potency, µM (highest dose often 114 µM), for the others: at the top dose activity change, negative = inhibition, actives largely listed as inhibitors. WRN helicase unwinding, fluorescent forked duplex, kinetic; further: potency means the concentration at half of the fitted maximal effect; nearly all actives have a fitted effect of over 55% in size
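WRN at 20 nM final preincubated with compound 15 min at room temperature; reaction started with 100 nM fluorophore/quencher forked duplex oligonucleotide and 2 mM ATP final. Unwinding followed kinetically by red fluorescence (ex 525, em 598 nm).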
PGK inhibitor = inhibitors of T. brucei phosphoglycerate kinase; Potency, µM (highest dose often 57.5 µM), inactives show top-dose activity change, negative = inhibition, usual class: inhibitors; 380,000 compounds, 0.043% hits; P07378; PGK/GAPDH coupled, Kinase-Glo luminescence, 60 min; further: potency means the concentration at half of the fitted maximal effect; nearly all actives have a fitted effect of over 60% in size
Target sequence (P07378 whole entry, looked up): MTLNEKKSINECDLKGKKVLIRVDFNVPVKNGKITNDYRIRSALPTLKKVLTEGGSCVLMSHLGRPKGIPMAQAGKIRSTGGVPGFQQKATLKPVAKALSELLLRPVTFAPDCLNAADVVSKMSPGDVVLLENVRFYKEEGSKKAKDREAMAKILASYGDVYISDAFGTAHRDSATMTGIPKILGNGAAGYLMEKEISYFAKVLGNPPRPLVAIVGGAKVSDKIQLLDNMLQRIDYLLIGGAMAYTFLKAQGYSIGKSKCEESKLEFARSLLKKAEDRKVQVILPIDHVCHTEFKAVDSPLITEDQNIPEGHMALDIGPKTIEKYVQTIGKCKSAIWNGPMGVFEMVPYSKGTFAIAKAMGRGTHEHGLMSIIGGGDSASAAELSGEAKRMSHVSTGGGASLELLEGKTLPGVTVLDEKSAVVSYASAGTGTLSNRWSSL
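Luminescent ATP detection (Kinase-Glo Plus) follows a 60-minute room-temperature incubation, with wells lacking PGK as controls. Buffer: 100 mM TEA (pH 7.6), 5 mM MgCl2, 0.01% Tween-20. Coupling enzyme GAPDH (100 nM final) supplies unstable 1,3-BPG in-well.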
The depositor's hits bear a star; i = inactive; ? = inconclusive; . = no result shown; [ ] = another dose, or the depositor's remark. In the library only some 1.5% were active in any assay of this set; here they are far more common. Unless noted, the call rests on the fitted dose curve; in most records, active means well fitted curve in the direction sought with a large enough effect; inconclusive means small, poorly fitted or top-dose-only effect, or another doubt; inactive means no such curve, though single readings can be large; an effect the other way counts as inactive or inconclusive. Unless noted, on the % scale 0 is the no-effect control and ±100 the full control effect.

SMILES | Tb PFK block | TDP1 block | FEN1 inh | PI5P4K alpha inh | WRN helicase inh | PGK inhibitor
O=C1S/C(=C\c2ccc(O)c([N+](=O)[O-])c2)C(=O)N1Cc1cccc([N+](=O)[O-])c1 | 0.3% | 5.1% | ? | -77.6* | -8.3%[11.6 µM] | -11.2%
Oc1c(N=Nc2ccc(F)cc2)ccc2ccccc12 | -0.9% | . | -28.7% | -0.9 | -28.8% | -6.1%
CN(C)c1ccc(/C=C/c2ccnc3c(N)cccc23)cc1 | . | . | 3.0% | . | . | .
O=C1c2ccccc2C(=O)N1CCc1csc(NNc2nc(CCN3C(=O)c4ccccc4C3=O)cs2)n1 | 1.3% | 2.5% | -14.0% | -69.1* | -30.9% | -5.4%
COc1ccc(NC(=O)/C(C#N)=C/c2ccc(-c3ccccc3C(=O)O)o2)cc1 | 1.6% | . | -13.9% | -0.1 | -14.9% | -7.6%
C=CCn1c(SCC(=O)NCC2CCCO2)nc2scc(-c3ccco3)c2c1=O (centres undefined) | ? | 50.1µM* | -14.6% | . | -0.5%[11.6 µM] | -4.2%
COc1ccc2nc(N/C(N)=N/C(=S)Nc3cccc(C)c3)nc(C)c2c1 | -6.6% | 4.7% | ? | 5.0 | 32.8% | -9.4%
O=C(CSc1nnc(SCC(=O)c2ccco2)s1)c1ccco1 | -8.7% | -1.0% | -9.2% | -61.9* | ? | -15.9%
CCOC1=C/C(=C/c2c(N)n3nc(CC(=O)N4CCCC4)sc3nc2=O)C=CC1=O | 1.8% | 2.7% | -4.4% | -54.7* | -10.8% | -3.1%
COc1cc([C@@H]2Oc3cc(C4Oc5cc(O)cc(O)c5C(=O)[C@H]4O)ccc3O[C@H]2CO)ccc1O (some centres undefined) | 2.8% | . | -32.8% | -52.1* | -10.6% | i
COC(=O)COc1ccc(C2Nc3c(Cl)ccc(C(=O)O)c3C3C=CCC32)cc1 (centres undefined) | ? | . | ? | -57.2* | 22.4µM* | -10.2%
C/C(=N\OC(=O)c1ccc(C)cc1)c1sc(C)nc1C | 1.2% | 1.9% | -2.2% | 2.3 | -26.0%[57.1 µM] | -9.6%
O=c1[nH]c2ccccc2c(O)c1O | -26.1% | -3.8% | -15.3% | -96.3* | -1.8% | i
O=C1c2cccc3c([N+](=O)[O-])ccc(c23)C(=O)N1CCc1ccccn1 | 3.2% | 5.2% | -3.9% | -10.6 | -2.7% | -4.4%
COc1ccc(C=C2NC(=S)NC2=O)cc1 | . | . | -5.1% | -9.0 | 1.3% | -7.0%
Cc1ccccc1C(=O)Nc1ccc2c(C#N)c3nc4ccccc4nc3n2c1 | -3.3% | 11.3% | ? | ? | 56.2µM* | -10.5%
CCc1ccc(/C(C)=N/NC(=O)CNC(=O)/C=C/c2ccco2)cc1 | . | . | 44.7µM* | -84.3* | 28.2µM* | 14.1µM*
CC(=O)c1ccc(-c2cnc3c(NC=O)cc(-c4ccc(C(=O)NC5CC5)cc4)cn23)cc1 | . | . | . | -67.8* | ? | .
CCCCCCCCCCOc1cc(OCCCCCCCCCC)cc(N(CC(=O)O)CC(=O)O)c1 | . | 10.8% | . | . | . | .
Cc1c(N=C2NC(=O)/C(=C/c3cccc([N+](=O)[O-])c3)S2)c(=O)n(-c2ccccc2)n1C | -0.1% | -2.8% | . | . | . | .
COc1cccc(Cn2cnc3c(cnn3C(C)(C)C)c2=O)c1 | . | . | 1.3% | . | . | .

High-throughput results (PubChem)
